Test results as given in ChEMBL document CHEMBL4513216, “Probing the Open Global Health Chemical Diversity Library for Multistage-Active Starting Points for Next-Generation Antimalarials” (ACS Infect Dis, 2020).
Out of some 68,000 compounds screened, about 2,700 (4%) showed an effect of 50% or more. The sample holds strong results, similar compounds and a random draw of the others, so the mix is not that of the screen.

Tested on: Plasmodium berghei
Assay: Screen against P. berghei liver stage (PbLuc), transformed with Luciferase, at 2uM
Type: functional, HepG2
Settings: tested at 2 uM

SMILES | INHIBITION
CC1(C)O[C@@](C)([C@H]2CC3(CCN(c4cnccn4)CC3)CO2)CC[C@@H]1O | 4.19%
OC(CN1CC(n2cccn2)C1)c1ccc2c(c1)OCCO2 (stereo not given) | -28.22%
Cc1ccc(NC2CCN(C(=O)CCc3nccs3)CC2)nn1 | 3.06%
CN1CCCC1c1cccc(Cc2ccc(F)cc2)n1 (stereo not given) | 16.32%
Cn1ccnc1-c1cnn(CC(=O)Nc2ccnn2C)c1 | 35.13%
Cn1ncc2c(NC3CN4CCC3CC4)nc(-c3ccncc3)nc21 (stereo not given) | 10.1%
Cc1nc2c(C)cccc2cc1C(=O)N1CCC2(CC1)NCCNC2=O | 71.07%
CNC(=O)Cc1ccccc1NC(=O)C1CCN(C2CCCCC2)C1 (stereo not given) | -0.39%
CCCC(C)NC(=O)c1ccc(-c2ccco2)[nH]c1=O (stereo not given) | -1.87%
CS(=O)(=O)N1CCCC12CCCN(S(=O)(=O)c1cccc(F)c1)C2 (stereo not given) | 32.41%
Cn1cc(CN2CCCC(CCc3ccccc3C(F)(F)F)C2)cn1 (stereo not given) | 24.55%
CCCn1nc2c(cc1=O)CN(Cc1nnc(C3CC3)o1)CC2 | -7.73%
Cc1ccc(NC(=O)CS(=O)(=O)NC2CCC(C)CC2)nc1 (stereo not given) | 59.03%
CC(C)OCCSc1nnnn1C1CCOCC1 | 17.37%
Cc1nn(C)c(C)c1CC(=O)NCC1(C(N)=O)CCOCC1 | 60.59%
COc1ncc(C2CC(=O)NCc3nc4ccccn4c32)cn1 (stereo not given) | -36.24%
CCN(CC)CCNC(=O)CCc1c(C)nn(-c2ccc(Cl)cc2)c1C | 36.85%
CCCS(=O)(=O)c1ncc(CN2CCC(CO)CC2)n1CC1CCCO1 (stereo not given) | 27.44%
CN1CCC(NC(=O)Nc2cnn(-c3ccccc3Cl)c2)C1=O (stereo not given) | 15.75%
CCOC(=O)c1c(NC(=O)CN2CCN(C(C)=O)CC2)sc2c1CCC2 | 25.47%
CC(C)(C)c1cc(CN2CCOCC(O)C2)n[nH]1 (stereo not given) | -67.78%
CN(CCn1nc2ccccn2c1=O)CC(=O)NC1CC1 | 16.6%
CC(C)NC(=O)N1CCCC(c2nnc(CN3CCOCC3)n2C)C1 (stereo not given) | 10.02%
Cc1nc2c(C)cccc2cc1C(=O)N1CCC2(CCNCC2)CC1 | -10.67%
CC(=O)N(Cc1ncc(C)o1)C1CCN(Cc2cccnc2)C1 (stereo not given) | 41.72%
Cc1cc(C(F)(F)F)n2nc(C3CCCN3C3CCSCC3)cc2n1 (stereo not given) | 36%
Cc1cccc(NC(=O)C2CSCN2C(=O)c2cnccn2)c1C (stereo not given) | -1.85%

SMILES | INHIBITION
COCCN1C(=O)C[C@H]2[C@H]1CCN2Cc1ccccc1 | -34.48%
C[C@H](C(=O)N1Cc2ccccc2CC2(CCCN2C)C1)c1ccccc1 (stereo not given in full) | 29.56%
O=C1CCCN1Cc1nnn2c1CN(c1ncccn1)CCC2 | 1.48%
O=S(=O)(CC1CC1)c1ncc(CN2CCSCC2)n1CC1CCCO1 (stereo not given) | 65.76%
O=S(=O)(Cc1ccccc1)c1nnc(N2CCCC2)s1 | 44.37%
O=C(c1ccoc1)N(Cc1ccncc1)C1CC1 | -37.38%
CC(=O)N(Cc1ncc(C)o1)C1CCN(Cc2noc(C)n2)C1 (stereo not given) | 71.13%
Cn1ccnc1CN1CCN(c2ccc(C#N)cc2F)CC1 | -5.15%
O=C1OCCN1Cc1ncnn1Cc1c(F)cccc1Cl | 59.94%
CC(C)(C)c1nc(CN2CCC(N3CCCCC3)CC2)no1 | 40.47%
CCOc1cc(C)ccc1NC(=O)N(C)Cc1cnn(C)c1 | 17.39%
Cc1ccc(OC2(C(=O)NC(C)Cc3ccsc3)CCNCC2)cc1 (stereo not given) | 26.35%
CC(C)CCN1CCNC(=O)C1CC(=O)NCCc1cc(O)ncn1 (stereo not given) | 17.99%
COCc1cnc2n1CCN(C1CCCC1)C2C (stereo not given) | 0.42%
CC(C1CC1)N(CC(=O)NCC(F)(F)F)C1CC1 (stereo not given) | 54.02%
Cc1cc(C)c(N(CC(O)CNCc2ccccc2)S(C)(=O)=O)c(C)c1 (stereo not given) | 25.73%
c1cc(-c2cscn2)cc(N2CCC(NCCc3cccs3)CC2)c1 | -15.42%
CN(C)C(=O)N1CCN(CCn2nc3ccccn3c2=O)CC1 | 50.32%
Cc1nnc(N2CCOC(C)(C(=O)N(C)C)C2)c2ccccc12 (stereo not given) | 29.68%
Cc1ncoc1C(=O)N1CC[C@@]2(C[C@H](NS(C)(=O)=O)CCO2)C1 | -43.98%
CNc1ccc(Cl)cc1C(=O)N1CCC(Cn2cc(CN)nn2)CC1 | 3.72%
O=C(O)c1ccc2ccc(N3CCN(CC4CC4)CC3)n2c1 | 57.95%
Cc1nn(C)cc1C1=NS(=O)(=O)N(C)C(C(=O)Nc2ccc(Br)cc2)=C1 | 22.84%
CCN1CCn2c(C)cnc2C12CCN(C(=O)NCC(C)C)CC2 | -29.74%
COCCNC(=O)[C@H]1C[C@@H]2CCN(CCc3ccccc3)C[C@H]2O1 | -56.44%
O=C(NCCCn1nc2ccccn2c1=O)NC(C1CC1)C1CC1 | -35.46%
CCOc1ccccc1NC(=O)CN(C)Cc1ccccc1Cl | 55.73%

SMILES | INHIBITION
CN(Cc1noc2c1CCCC2)C(=O)C1CCOc2ccccc2C1 (stereo not given) | 8.89%
COc1ccc2nnc(CCC(=O)Nc3nc4c(s3)CCC4)n2n1 | 58.29%
O=C(CCOc1ccccc1)N1CCCC(c2ncc[nH]2)C1 (stereo not given) | 2.06%
CNC(=O)CNC1CC2(CCN(c3ncccn3)CC2)c2ccccc21 (stereo not given) | 70.75%
CCCOc1cc(C)ccc1NC(=O)N(C)Cc1cnn(C)c1 | -31.72%
OC1(CN2CCC(Oc3cccc(C(F)(F)F)c3)CC2)CCNC1 (stereo not given) | -16.56%
c1cc(CN2CC[C@H]3O[C@@H](COCC4CCOCC4)CC[C@H]32)ccn1 | -5.17%
CC(c1cccc(-c2cn(Cc3ccoc3)nn2)c1)N(C)C (stereo not given) | 28.62%
CC(=O)N(Cc1ncc(C)o1)C1CCN(Cc2cc(C)on2)C1 (stereo not given) | 1.04%
CN(Cc1ccco1)C(=O)NCc1nnc2n1CCC2 | -18.86%
COC1CCN(C(=O)c2csc(-c3ccccc3F)n2)CC1 | 10.91%
Cc1ccc(C)c(OCC(=O)NC2CCN(c3ccccn3)CC2)c1 | 63.89%
O=C(NCCOc1ccc(Cl)cn1)Nc1cccnc1 | -1.56%
Cc1cc(CN(C)C(C(=O)O)c2cccc(C(F)(F)F)c2)on1 (stereo not given) | -53%
Cc1nc(C(C)Nc2nc3c(s2)c(C)nn3C)n[nH]1 (stereo not given) | 5.48%
CCOCCN1C[C@H](C(=O)Nc2cccnc2)[C@@H]2CCO[C@@H]2C1 | 8.18%
CCc1nc2n(n1)CC(Nc1ccnc(-c3ccccc3)n1)CC2 (stereo not given) | -1.33%
CN1CCN(C2COC3(CCN(Cc4ccc(F)cc4)CC3)C2)CC1 (stereo not given) | -0.38%
CC(C)(C)c1nc(NS(=O)(=O)c2ccc(F)cc2)no1 | -56.23%
O=C([C@H]1C[C@H]2OCC[C@H]2N(CC2CC2)C1)N1CCCCO1 | -11.4%
CC(C)NC(=O)N1CCCC(Cn2cc(-c3ccc(F)cc3)nn2)C1 (stereo not given) | -17.86%
CCC(C)(C)NC(=O)COC(=O)c1cc(C)ccc1NC(=O)N(C)C | 60.64%
CCOCCC(=O)Nc1cccc(Oc2ccccn2)c1 | 3.59%
COc1c(C)cnc(CNC(=O)CCOCc2ccccc2)c1C | 65.76%
COCCSCC(=O)NCc1ccnc(N(C)C)c1 | 50.61%
CC(C)C1CN(c2cccc(C#N)n2)CCCN1Cc1ccc(F)cc1 (stereo not given) | 8.26%
c1ccc(CCN2CCN(c3ccc4nncn4n3)CC2)nc1 | -59.79%

SMILES | INHIBITION
COCC1CN(c2ccc(C#N)c(Cl)c2)CCO1 (stereo not given) | 2.69%
CN(C)CCNc1cc(-c2ncccc2Cl)c2cc[nH]c2n1 | 10.22%
Cc1ccc(S(=O)(=O)NCCOc2ccc3nnc(C)n3n2)s1 | 17.47%
Cc1cc(CN(C)C(=O)NCc2ccnc(SC(C)(C)C)c2)no1 | 14.69%
CC(O)CNc1ccc(C#N)cc1C(F)(F)F (stereo not given) | 25.48%
CCc1ccccc1N1CC(c2nnc(N)s2)CC1=O (stereo not given) | 51.78%
CCS(=O)(=O)NCc1cc(Br)c(OC)c(OC)c1 | 68.69%
O=C(c1ccc2c(c1)CCC2)N1CCCCC1C1OCCO1 (stereo not given) | -44.52%
COC(=O)c1cccc(C(=O)N2CCN(C(=O)N(C)C)CC2(C)C)c1 | 7.42%
Fc1ccc(CN2CCCn3cnc(COCC4CC4)c3C2)cc1 | 25.48%
CNS(=O)(=O)c1ccc(CNC(=O)N(C)C(C)COC)cc1 (stereo not given) | -30.49%
Cn1ccc(C(=O)NCCOc2ccc3c(c2)OCO3)cc1=O | 25.78%
Cn1cc(C2CCCN2Cc2csc(C(C)(C)C)n2)cn1 (stereo not given) | -10.66%
CC(=O)N1CCCN(CCn2nc3ccccn3c2=O)CC1 | 52.66%
CS(=O)(=O)c1cccc(C(=O)NCCCN2CCc3ccccc3C2)c1 | 5.59%
Cc1nccc([C@@H]2C[C@H]3CN(S(=O)(=O)c4ccccc4)C[C@H]3O2)n1 | 32.41%
CN(C)CCOC1CC2(CCN(c3cnccn3)CC2)c2ccccc21 (stereo not given) | 20.21%
CC(C)CNc1cc(-c2c[nH]nc2C2CCN(C(=O)C3CC3)C2)ccn1 (stereo not given) | 13.98%
CC(=O)N1CCC(Cc2cncc(-c3c(C)n[nH]c3C)n2)C1 (stereo not given) | 23.22%
CN(Cc1ccn[nH]1)Cc1c[nH]nc1-c1ccc(F)cc1 | -35.45%
CC(C)Cn1cncc1Cn1cccc(C(F)(F)F)c1=O | 1.22%
O=C(NCCn1nc2ccccn2c1=O)c1cc(C2CC2)[nH]n1 | 25.03%
O=C(CCN1CCOC1=O)Nc1cnn(-c2ccccc2Cl)c1 | 51.46%
O=C(c1n[nH]c2c1CN(C1CCOCC1)CC2)N1CCCC1 | 30.95%
